{"source": "PubChem BioAssay AID361", "about": "(National Center for Advancing Translational Sciences (NCATS), 2006)", "note": "In all, about 51,000 compounds went through this assay and about 600 (1.2%) were called active. Inconclusive results (about 2%) are left out. For the sample, actives were picked, then their nearest neighbours and some compounds at random. Unmarked numbers belong to inactive results. Cut-off read from the data, not from the text of the source: active = potency below about 11 µM; inconclusive = mostly about 12 µM to 25 µM; inactive = weaker than that;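 the screen sought inhibitors and activators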. Potency is the fitted concentration of half-maximal effect.", "data": [{"system": "pyruvate kinase (Bacillus stearothermophilus)", "test": "Pyruvate Kinase", "conditions": "purified pyruvate kinase, luminescence ATP production; ribose 5-phosphate activator present at AC10", "experimental": "Pyruvate kinase (partially purified from Bacillus stearothermophilus) was assayed for its ability to generate ATP from ADP using phosphoenolpyruvate (PEP) as a substrate. ATP generation was detected in a coupled reaction by luciferase-mediated luminescence, an ATP-dependent process. Pyruvate kinase substrates, PEP and ADP, were present in the assay at Km and […]-fold below Km respectively. The enzyme was assayed at an intermediate level of activity to screen for inhibitors and activators. In addition, ribose 5 phosphate, a positive modulator of pyruvate kinase, was included in the assay at AC10 in order to identify possible potentiators.\nNCGC Assay Protocol Summary:\nThree uL of substrate mix (final concentration, 50 mM imidazole pH 7.2, 50 mM KCl, 7 mM MgCl2, 2 mM PEP, 0.1 mM ADP, 0.7 nM ribose 5 phosphate, 0.01% Tween 20, 0.05% BSA) was dispensed into 1536 well plates. 23 nL of compound were delivered by a pin tool and 1 uL of enzyme mix (final concentration, 10 nM pyruvate kinase, 50 mM imidazole pH 7.2, 0.05% BSA) was added. After centrifugation at 1000 rpm for less than a minute, plates were incubated at room temperature for 2 hours. Three uL of detection and kinase stop mix (PKLight, Cambrex) was added, the plates centrifuged, and luminescence read by a ViewLux (Perkin Elmer) at 5 second exposure/plate. Data were normalized to the controls for AC100 stimulation (5 uM ribose 5 phosphate) and to AC100 inhibition (110 uM luteolin).", "values": [{"smiles": "COCCCNC(=O)CSc1nc2ccc(N3CCOCC3)cc2c(=O)n1CCc1ccccc1", "Potency": "> 57 µM"}, {"smiles": "COc1ccccc1N=C1SC(C)CN1C(=O)C1CCC1", "note": "(configuration not stated)", "Potency": "> 57 µM"}, {"smiles": "O=C(CN1CCN(C(=O)c2cccc(F)c2)CC1)Nc1ccccc1F", "Potency": "> 57 µM"}, {"smiles": "COc1ccc(C(=O)N(Cc2ccc(N(C)C)cc2)C2CCS(=O)(=O)C2)cc1", "note": "(configuration not stated)", "Potency": "> 57 µM"}, {"smiles": "Cc1ccc(NC(=O)CS(=O)CC(=O)N(c2ccccc2)C(C)C(=O)NC2CCCC2)cc1", "note": "(configuration not stated)", "Potency": "> 57 µM"}, {"smiles": "Cn1nnnc1SCc1cc(=O)[nH]c2ccccc12", "Potency": "> 57 µM"}, {"smiles": "COc1ccc(CC(=O)n2nc(-c3cccnc3)nc2N)cc1", "Potency": "> 57 µM"}, {"smiles": "Cc1cccc(-c2noc(-c3ccc(F)cc3)n2)c1", "Potency": "10.4 µM (active)"}, {"smiles": "COC(=O)C(CC(=O)Nc1cc(C)ccc1C)Nc1ccccc1OC", "note": "(configuration not stated)", "Potency": "> 57 µM"}, {"smiles": "CC(C(=O)Nc1ccccc1-c1ccccc1)N1CCOCC1", "note": "(configuration not stated)", "Potency": "> 57 µM"}, {"smiles": "COc1c(F)c(F)c(-c2csc(N)n2)c(F)c1F", "Potency": "> 57 µM"}, {"smiles": "COc1ccc(OC)c(NC(=O)CN2CCN(C(=O)c3ccco3)CC2)c1", "Potency": "> 57 µM"}, {"smiles": "c1coc(-c2nc3nc4ccccc4n3nc2-c2ccco2)c1", "Potency": "> 57 µM"}, {"smiles": "C=CCN(CC=C)C(=O)CN1C(=O)c2ccccc2C1=O", "Potency": "> 57 µM"}, {"smiles": "CC1CCCN(C(=O)Cn2c(=O)oc3ccccc32)C1", "note": "(configuration not stated)", "Potency": "> 57 µM"}, {"smiles": "Cc1ccccc1-n1c(SCC(=O)NCc2cccs2)nnc1-c1ccncc1", "Potency": "> 57 µM"}, {"smiles": "Cc1cc(NC(=O)CSc2nnc(-c3ccc(Cl)s3)o2)no1", "Potency": "> 57 µM"}, {"smiles": "CC(C)c1nc(-c2ccccn2)no1", "Potency": "> 57 µM"}, {"smiles": "CCCCCCn1c(CN2CCCCC2)nc2c1c(=O)n(C)c(=O)n2C", "Potency": "> 57 µM"}, {"smiles": "CN1CCN(c2ccc(NC(=O)COc3ccc(Cl)cc3Cl)cc2)CC1", "Potency": "> 57 µM"}, {"smiles": "O=C(Nc1ncccn1)c1cccs1", "Potency": "> 57 µM"}, {"smiles": "Cn1c(SCc2c(F)cccc2Cl)nnc1-c1cnccn1", "Potency": "> 57 µM"}, {"smiles": "Cc1cccc(NC(=O)c2ccccc2NC(=O)C(C)(C)C)n1", "Potency": "> 57 µM"}, {"smiles": "Cn1c(=O)c2c(n(Cc3ccccc3)c1=O)NC(=O)C2CC(=O)N1CCc2ccccc2C1", "note": "(configuration not stated)", "Potency": "> 57 µM"}, {"smiles": "CCN(CC)S(=O)(=O)c1cccc(C(=O)NCC(=O)OCC(=O)NCc2ccccc2)c1", "Potency": "> 57 µM"}, {"smiles": "CC1CCN(C(=O)Cn2cc(C(=O)c3ccco3)c3ccccc32)CC1", "Potency": "> 57 µM"}, {"smiles": "COc1cccc(N2CC(C(=O)Nc3c(C)cccc3C)CC2=O)c1", "note": "(configuration not stated)", "Potency": "> 57 µM"}, {"smiles": "CCOC(=O)c1cc(-c2nnc(-c3cc(OC)c(OC)c(OC)c3)o2)c(C)nc1C", "Potency": "> 57 µM"}, {"smiles": "CCOc1nc(-c2ccc(OC)cc2)ccc1-c1noc(-c2cc(OC)c(OC)c(OC)c2)n1", "Potency": "> 57 µM"}, {"smiles": "Cc1nc(SCC(=O)Nc2cc(C)on2)c2c(C)c(C)sc2n1", "Potency": "> 57 µM"}, {"smiles": "Cc1ncc(CC(=O)n2cc(C(=O)c3cc(Cl)ccc3O)cn2)s1", "Potency": "> 57 µM"}, {"smiles": "COc1ccc(N=Cc2c(O)[nH]c3ccccc23)cc1OC", "Potency": "4.61 µM (active)"}, {"smiles": "O=C(O)CCCC(=O)Nc1ccccc1-n1ccnc1", "Potency": "> 57 µM"}, {"smiles": "Cc1nnc(SCC(N)=O)n1CC1CCCO1", "note": "(configuration not stated)", "Potency": "> 57 µM"}, {"smiles": "CCCn1c(C(O)c2cc(OC)ccc2OC)nc2ccccc21", "note": "(configuration not stated)", "Potency": "> 57 µM"}, {"smiles": "c1c2c(cc3sc(N4CCCCC4)nc13)OCCO2", "Potency": "1.52 µM (active)"}, {"smiles": "COC(=O)CNC(=O)c1ccc2c(c1)S(=O)(=O)c1ccccc1C2=O", "Potency": "> 57 µM"}, {"smiles": "CCC(=O)N(Cc1cc2cc(OC)ccc2[nH]c1=O)c1ccccc1C", "Potency": "> 57 µM"}, {"smiles": "c1ccc(-c2oc3ncnc(N4CCOCC4)c3c2-c2ccccc2)cc1", "Potency": "> 57 µM"}, {"smiles": "CCN(CC)C(=O)CSc1nnc(-c2ccc(S(=O)(=O)NCc3ccccc3Cl)cc2)o1", "Potency": "> 57 µM"}, {"smiles": "COc1cc(OC)cc(C(=O)Nc2ccc(-c3nc4ccccc4o3)c(O)c2)c1", "Potency": "> 57 µM"}, {"smiles": "CN(CCc1ccccn1)S(=O)(=O)c1ccc2c3c(cccc13)C(=O)N2", "Potency": "> 57 µM"}, {"smiles": "Fc1ccc2nc(N3CCCCC3)sc2c1", "Potency": "41.1 µM"}, {"smiles": "O=C(Nc1ccc(Cl)cn1)c1cnn2cccnc12", "Potency": "8.73 µM (active)"}, {"smiles": "CCOC(=O)N1CCC(NC(=O)c2ccc3nc(N4CCOCC4)sc3c2)CC1", "Potency": "> 57 µM"}, {"smiles": "Cc1ccc2nc(NCCCNC(=O)c3cnccn3)c(C#N)cc2c1", "Potency": "> 57 µM"}, {"smiles": "CNC(=O)CSc1nnc(CCc2ccccc2)n1-c1ccccc1", "Potency": "> 57 µM"}]}]}
